Test results published in publication PMC4336329 (PLoS ONE, 2015).
The campaign covered roughly 310,000 compounds. About 14,000 (4.5%) showed an effect of 50% or more. The effect is printed as a negative number. The sample holds strong results, similar compounds and a random draw of the others, so the mix is not that of the screen.

Molecular target: human ether-à-go-go-related gene (hERG) potassium channel (human, UniProt Q12809)
Experiment: primary screen, population patch clamp on CHO cells stably expressing hERG; higher = less effect of the substance
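Also: peak tail current of the secondary pulse compared with the same well before compound.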

Sequence of human ether-à-go-go-related gene (hERG) potassium channel (Q12809 whole entry, looked up): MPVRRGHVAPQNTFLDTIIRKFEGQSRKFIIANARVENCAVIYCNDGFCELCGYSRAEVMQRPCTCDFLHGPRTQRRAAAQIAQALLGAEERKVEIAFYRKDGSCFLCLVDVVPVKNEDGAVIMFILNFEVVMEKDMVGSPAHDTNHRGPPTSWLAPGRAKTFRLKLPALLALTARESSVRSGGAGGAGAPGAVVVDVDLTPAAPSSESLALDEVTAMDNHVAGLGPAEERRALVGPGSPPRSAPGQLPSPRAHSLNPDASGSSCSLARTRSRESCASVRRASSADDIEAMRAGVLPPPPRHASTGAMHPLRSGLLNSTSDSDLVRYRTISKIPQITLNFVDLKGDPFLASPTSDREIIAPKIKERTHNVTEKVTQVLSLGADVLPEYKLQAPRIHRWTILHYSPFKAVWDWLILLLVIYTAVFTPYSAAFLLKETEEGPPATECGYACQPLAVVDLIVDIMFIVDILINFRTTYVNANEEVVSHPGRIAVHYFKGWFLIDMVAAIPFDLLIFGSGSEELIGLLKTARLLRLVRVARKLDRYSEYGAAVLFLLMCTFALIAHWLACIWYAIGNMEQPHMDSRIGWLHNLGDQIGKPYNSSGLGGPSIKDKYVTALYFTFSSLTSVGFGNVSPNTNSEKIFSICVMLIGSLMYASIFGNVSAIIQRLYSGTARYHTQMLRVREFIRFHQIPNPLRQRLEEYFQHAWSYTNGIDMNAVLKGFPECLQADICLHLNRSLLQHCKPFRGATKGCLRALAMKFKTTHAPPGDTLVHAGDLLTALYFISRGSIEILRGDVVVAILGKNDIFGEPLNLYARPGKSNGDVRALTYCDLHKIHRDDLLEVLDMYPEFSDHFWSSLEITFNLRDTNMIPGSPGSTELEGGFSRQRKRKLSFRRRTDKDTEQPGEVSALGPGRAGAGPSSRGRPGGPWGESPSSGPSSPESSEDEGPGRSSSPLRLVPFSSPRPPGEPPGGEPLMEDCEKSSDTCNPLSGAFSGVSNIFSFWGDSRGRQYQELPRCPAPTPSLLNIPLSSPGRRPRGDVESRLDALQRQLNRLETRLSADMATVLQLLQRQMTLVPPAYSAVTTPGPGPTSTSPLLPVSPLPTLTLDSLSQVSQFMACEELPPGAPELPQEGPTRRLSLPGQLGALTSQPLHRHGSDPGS

Row | Structure (SMILES) | hERG current change (%, negative = inhibition) at 10uM [%]
1 | Cc1cc(C)cc(SCc2noc(C(=O)NC(C)C)c2C(=O)O)c1 | 33.6
2 | COc1ccccc1NC(=O)CSc1nnc(Cn2nnc(-c3ccccc3)n2)n1-c1ccccc1 | -5.02
3 | COC(=O)c1oc2nc(C)cc(C)c2c1N | -4.33
4 | CCOc1cc(C(=O)O/N=C(\N)c2ccc([N+](=O)[O-])cc2)cc(OCC)c1OCC | -16
5 | CCOc1ccc2oc(=O)cc(CN3CCN(Cc4ccccc4)CC3)c2c1 | -56.7
6 | Cl.OC(COCc1ccccc1)CN1CCN(c2ccccc2F)CC1 (stereo not drawn) | -45.9
7 | Cc1ccc(CNC(=O)C2CCC(=O)N(CCc3ccccn3)C2)s1 (stereo not drawn) | 2.53
8 | CSCCC(=O)N1CCCC(N2CCN(c3cccc(C(F)(F)F)c3)CC2)C1 (stereo not drawn) | -40.4
9 | Cc1ccccc1N(CC(=O)NCc1ccco1)C(=O)CNS(=O)(=O)c1ccc(F)cc1 | -16
10 | CC(=O)Nc1ccc(OCC(O)CN2CCN(c3ccc(F)cc3)CC2)cc1 (stereo not drawn) | -23.4
11 | COc1cccc(N2CCN(C(=O)c3ccc(-c4ccccc4)cc3)CC2)c1 | -49.5
12 | C/C(=N\NC(=O)c1nnn(-c2nonc2N)c1CSc1ccccc1)c1ccc2c(c1)OCO2 | 17.5
13 | Cc1c(C(=O)N2CCC(N3CCSCC3)CC2)oc2c(F)cccc12 | -34.9
14 | CCOCCCn1c(=N)c(S(=O)(=O)c2ccc(C)cc2)cc2c(=O)n3cc(C)ccc3nc21 | 11.6
15 | CC(C)Oc1ccc(/C=C(\NC(=O)/C=C/c2ccco2)C(=O)NCCc2nc3ccccc3[nH]2)cc1 | -28.6
16 | O=C(CCC(=O)N1CCOc2ccc(Cl)cc21)NCCCN1CCN(Cc2ccccc2)CC1 | -73.2
17 | CC(=O)c1ccccc1OCC(O)CN1CCN(CCN2C(=O)c3cccc4cccc(c34)C2=O)CC1 (stereo not drawn) | -73.3
18 | CCOC(=O)N1CCC2(CC1)C(C#N)=C(N)OC1=C2C(=O)CCC1 | -0.515
19 | Cc1cccc(C)c1NC(=O)C(c1cccs1)N(Cc1ccco1)C(=O)Cn1nnc2ccccc21 (stereo not drawn) | 14.4
20 | COCCN1CCN(C(=O)c2ccc3c(c2)S(=O)(=O)c2ccccc2C3=O)CC1 | -1.17
21 | CC1(C)C(=O)Nc2ccccc2N1C(=O)COC(=O)CSc1ccc(F)cc1 | -2.24
22 | N=c1c2c(ncn1Cc1ccco1)Oc1c(ccc3ccccc13)C2c1ccccc1 (stereo not drawn) | -26.5
23 | O=C(Nc1ccc(F)cc1F)c1ccco1 | 2.94
24 | c1ccc2c(CNC3CCCCCC3)c[nH]c2c1 | -20.8
25 | COc1cccc(CNC(=O)CCC2CCCN(Cc3ccc(OC(F)F)cc3)C2)c1 (stereo not drawn) | -76.6

Row | Structure (SMILES) | hERG current change (%, negative = inhibition) at 10uM [%]
26 | Cc1cc(C)n(-c2ccc(C(=O)N3CCc4ccccc43)cc2)n1 | -3.89
27 | Cc1ccc(/C=C2\OC(=O)c3ccccc32)cc1 | 14.9
28 | CCOc1ccccc1CN1CCN(Cc2ccc3cc(F)ccc3n2)CC1CCO (stereo not drawn) | -65.7
29 | COCCNC(=O)CNC(=S)N(CCCN1CCOCC1)Cc1cccs1 | 14.1
30 | COc1cccc(CN2CCN(C(c3ccccc3)c3ccccc3)CC2)c1O.O=C(O)C(=O)O | -64.5
31 | Cc1cccc(-n2cnc3cc(C(=O)N4CCCCC4)ccc32)c1 | -21.3
32 | CSc1ccccc1NC(=O)CN(C)C(C)C(=O)Nc1ccc(C#N)cc1 (stereo not drawn) | -63.1
33 | O=C(Nc1ccc(S(=O)(=O)N2CCCC2)cc1)c1cccc(OC(F)F)c1 | -54.3
34 | COCCNC(=O)c1c(NC(=O)c2ccco2)n(Cc2ccccc2)c2nc3ccccc3nc12 | -16.9
35 | CN(CC1CCCN(CCc2ccccc2F)C1)C(=O)c1ccoc1 (stereo not drawn) | -66.7
36 | O=C(COC(=O)c1ccccc1O)Nc1cc(S(=O)(=O)N2CCCCCC2)ccc1Cl | -9
37 | CN(C)C1=NC[C@H](Cc2ccccc2)N1CC1CCCCCC1 | -27.8
38 | COc1cc(CN2CCN(S(=O)(=O)c3ccccc3)CC2)cc(OC)c1OC.O=C(O)C(=O)O | -5.31
39 | CCOC(=O)N1CCC(n2c(SCC(=O)NCc3ccccc3)nc3ccccc3c2=O)CC1 | -46.6
40 | COc1ccc(-c2[nH]ncc2CN2CCCN(C(=O)c3ccco3)CC2)cc1F | -55.2
41 | CC1CCC(C(C)C)C(OC(=O)Cn2nnc3c(cnn3-c3ccccc3)c2=O)C1 (stereo not drawn) | 3.74
42 | Cc1ccc(C2(CCNS(=O)(=O)c3ccc(C)cc3)CCOC(C(C)C)C2)cc1 (stereo not drawn) | -53.5
43 | O=C(Nc1cccc(Br)c1)/C(=C\c1cccnc1)NC(=O)c1ccco1 | -56.6
44 | CCOC(=O)c1cnc(SCC(=O)Nc2sc(C)c(C)c2C#N)nc1N | 14.2
45 | CN1CCN(CCOCCOc2ccc(Br)cc2Cl)CC1.O=C(O)C(=O)O | -14.2
46 | COc1cccc(S(=O)(=O)Nc2ccc(C(=O)Nc3ccncc3)cc2)c1 | 2.7
47 | COc1ccc(S(=O)(=O)Nc2cccc(S(=O)(=O)NC3=NCCC3)c2)cc1[N+](=O)[O-] | 18.6
48 | COCCNC(=O)C1CCN(S(=O)(=O)c2c(C)noc2/C=C/c2cccs2)CC1 | -34.7
49 | Cc1ccc(-c2noc(CN(C(=O)CCN3C(=O)c4ccccc4C3=O)C(C)C)n2)cc1 | -63.6
50 | CN1CC(=O)N(CC(=O)Nc2ccc(Cl)c(C(F)(F)F)c2)C1=O | 8.97

Row | Structure (SMILES) | hERG current change (%, negative = inhibition) at 10uM [%]
51 | CCOC(=O)CN(C(=O)CN1CCC(n2nnc3cc(C)ccc32)CC1)c1ccccc1 | -53.8
52 | CCN(CC)CCNC(=O)c1ccc(Sc2ccc(C)cc2)c(NC(C)=O)c1 | -58.2
53 | COc1ccc(NC(=O)c2cn(CCC#N)nc2-c2cccs2)cc1 | -11.3
54 | CC(C)C1N(C(=O)CN2CCCC2)CCN1S(=O)(=O)c1ccccc1 (stereo not drawn) | 11
55 | Cc1ccc(OCC(=O)NN2C(=O)c3ccccc3C2=O)c(C)c1 | 6.34
56 | O=C1c2ccccc2NC(c2c(Cl)cccc2Cl)N1Cc1ccccc1 (stereo not drawn) | 7.98
57 | COc1nc(NC(C)(C)C)nc(Oc2ccc(=O)n(C)n2)n1 | 16.8
58 | O=C(O)CN1CCN(CC(=O)O)CCN(CC(=O)O)CCN(CC(=O)O)CC1 | 7.18
59 | COc1ccc(NCc2ccc(OC)c(OC)c2)cc1 | 2.67
60 | O=C(O)C(=O)O.O=[N+]([O-])c1cccc(CN2CCN(Cc3ccco3)CC2)c1 | -4.34
61 | Cc1nc(N2CCOCC2)c2c3c(sc2n1)CCC3 | 10.4
62 | Cc1ccccc1OCC(O)CN1CCN(CCN2C(=O)c3cccc4cccc(c34)C2=O)CC1 (stereo not drawn) | -74.2
63 | CCOC(=O)C1=C(O)C(=O)N(c2ccccc2)C1c1cccc([N+](=O)[O-])c1 (stereo not drawn) | -26.7
64 | CN(C)CC1CCCCC1OC(=O)/C=C/c1ccccc1.Cl (stereo not drawn) | -33.2
65 | CCNC(=S)N1CCC(C(=O)c2ccc(Cl)cc2)CC1 | -16.8
66 | O=S(=O)(Cc1ccccc1Cl)NCc1ccccc1 | 7.02
67 | O=C(C[n+]1ccc2ccccc2c1)c1cccc2ccccc12.[Br-] | -72.8
68 | Cc1ccc(SCC(=O)OCC(=O)N(C)C2CCS(=O)(=O)C2)cc1C (stereo not drawn) | -11.5
69 | CCCc1cc(=O)oc2c(C)c(OCC(=O)N3C[C@H]4C[C@@H](C3)c3cccc(=O)n3C4)ccc12 | -23.9
70 | CC(=O)c1c(C)nc2ccccc2c1N | -10.1
71 | N/C(=N\OC(=O)COc1ccc(Br)cc1)c1cccnc1 | -3.21
72 | CCOC(=O)c1ccccc1NC(=O)c1c(O)[nH]c(=S)[nH]c1=O | 15.6
73 | Cc1c(Cl)cccc1-n1ccnc1SCC(=O)O | 18.2
74 | C=CCN1C(=O)C2C(C(=O)NC)C3C=CC2(O3)C1C(=O)NCc1ccc(OC)cc1 (stereo not drawn) | 0.24
75 | COc1ccc(C2C3=C(CC(C)(C)CC3=O)N(CC(=O)O)C3=C2C(=O)CC(C)(C)C3)cc1OC | 2.83

Row | Structure (SMILES) | hERG current change (%, negative = inhibition) at 10uM [%]
76 | O=C(CN1CCN(C(C(=O)Nc2ccc(Cl)cc2C(F)(F)F)c2ccccc2)CC1)NC1CC1 (stereo not drawn) | -70.2
77 | O=c1[nH]c(=S)c2ncn(-c3ccccc3)c2[nH]1 | 11.7
78 | CN(CCNC(=O)C1CCC(=O)N(Cc2cccc(F)c2)C1)CCc1ccccc1 (stereo not drawn) | -46.3
79 | Cc1c(CN2CC[C@@H](N3CCN(c4ccccn4)CC3)[C@H](O)C2)[nH]c2ccc(F)cc12 | -60.9
80 | COc1ccc(C2SCC(=O)Nc3c2c(C)nn3-c2ccccc2)cc1 (stereo not drawn) | -7.35
81 | COc1ccc(S(=O)(=O)N2CCC(N3CCN(Cc4ccccc4)CC3)CC2)cc1.O=C(O)C(=O)O | -39.2
82 | CCOC(=O)CCC(=O)c1c(C)oc2ccc(OC)cc12 | -57.2
83 | Fc1cccc(CN2CCN3CCCC3C2C2CCCCC2)c1 (stereo not drawn) | -8.93
84 | Cc1ccc(N(CC(=O)N2CCCCCC2)S(=O)(=O)c2ccccc2)cc1 | -25.3
85 | CN1C[C@@H]2C[C@@H](c3cccn3-c3nccs3)N3CCC[C@@]23C1=O | -19.2
86 | Nc1nc(CN2CCN(c3cccc(Cl)c3)CC2)nc(N2CCCc3ccccc32)n1 | -6.96
87 | OCCN(Cc1ccccc1)Cc1ccc(Cl)cc1 | -73
88 | CC(Oc1ccc(F)cc1)C(=O)Nc1cc(S(=O)(=O)N2CCCCC2)ccc1N1CCOCC1 (stereo not drawn) | -5.21
89 | CN(C)c1cc(-c2ccc(Cl)cc2Cl)oc(=O)c1Cl | 0.166
90 | CCCCN(CCCNC(=O)C1CCN(S(=O)(=O)CC)CC1)c1ccccc1 | -51.1
91 | COc1cc(C2C(C(=O)c3ccc(C)o3)=C(O)C(=O)N2Cc2cccnc2)ccc1O (stereo not drawn) | 10.9
92 | Cn1c(SCC(=O)Nc2ccc(F)cc2)nnc1-c1cccnc1 | -11.5
93 | O=C(c1ccc(-c2ccccc2)cc1)C1CCCN(Cc2ccncc2)C1 (stereo not drawn) | -62.6
94 | CC(=O)c1cccc(CN2CCC(n3nccc3NC(=O)CCOc3ccccc3)CC2)c1 | -3.2
95 | O=C(COc1ccccc1)N1CCN(c2ccc([N+](=O)[O-])c(N3CCCCC3)c2)CC1 | -13.6
96 | CCOCCCN(C(=O)c1snc(C(N)=O)c1N)C(C(=O)NC1CCCC1)c1ccc(O)cc1 (stereo not drawn) | 3.52
97 | CC(C)C(=O)NN(C(=O)c1ccccc1)c1ccccc1 | 20.4
98 | O=C(CN1C(=O)NC2(CCCc3ccccc32)C1=O)c1ccc(F)cc1 (stereo not drawn) | -17
99 | COc1ccc(C2NC(=O)CCC2[N+](=O)[O-])cc1OC (stereo not drawn) | 10.1
